Test in all cases: NCI-60 one-dose screen, 48 h (100 = growth as untreated, 0 = no growth, -100 = all killed)
In assay [1] the test system is SR leukemia.
Assay [2] deals with RPMI-8226 leukemia. The settings on record: 10 µM unless noted.
Assay [3] has as its system OVCAR-8 ovarian.
Assay [4] concerns OVCAR-5 ovarian.
Assay [5] relates to OVCAR-4 ovarian.
Assay [6] concerns SK-OV-3 ovarian.
For assay [7], the system named is IGROV1 ovarian. The settings on record: 10 µM unless noted.
The test system of assay [8] is OVCAR-3 ovarian.
For assay [9], the system named is HS 578T breast.
Assay [10] has as its system NCI/ADR-RES ovarian.
Assay [11] has as its system T-47D breast.
In assay [12] the test system is BT-549 breast.
The test system of assay [13] is MDA-MB-435 melanoma.
Assay [14] relates to SW-620 colon.
Assay [15] deals with MCF7 breast.
In assay [16] the test system is HCT-116 colon.
Assay [17] deals with HCC-2998 colon.
Assay [18] concerns KM12 colon. Particulars: 10 µM unless noted.

Consider five compounds from PubChem BioAssay (NCI).

Values joined by “and” are separate entries in the source; they are usually repeats but may differ in a detail not shown here. Equal values may be shown once. The panel holds about 83,000 compounds, 20% with a hit somewhere; the sample as a whole holds those more often.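 Interpretation: 100, growth as untreated; towards 0, rising growth inhibition; 0, no net growth; 0 to -100, cell death. Compounds scoring below 10 were considered active.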 Values without a mark were called inactive. Active and inactive are the calls of the source.

`COc1ccc(CCN(C)CCCC(C#N)(c2ccc(OC)c(OC)c2)C(C)C)cc1OC` (configuration not stated): the growth in assay [1] (10 µM unless noted) is 80.8% and 94.1% and 90.1%; in assay [2], 83.9% and 83.6% and 94.5%; in assay [3] (10 µM unless noted), 97.5% and 93.2%; in assay [4] (10 µM unless noted) it was 93.1% and 81% and 92.6%; in assay [5] (10 µM unless noted), 85.1% and 104%; in assay [6] (10 µM unless noted), 101% and 98.3% and 97.9%. Besides, the growth is 98.7% and 94.4% in [7]; 103% and 101% and 96% in [8] (10 µM unless noted); 99.8% and 88.1% and 93.6% in [9] (10 µM unless noted); 86.6% and 92% and 86.1% in assay [10] (10 µM unless noted); 98.2% and 106% in assay [11] (10 µM unless noted); 94.4% and 93.3% and 94.6% in [12] (10 µM unless noted). In addition, the growth was 102% and 93.3% and 97.9% in assay [13] (10 µM unless noted); 92.8% and 100% and 92.6% in assay [14] (10 µM unless noted); 89% and 106% and 95.3% in assay [15] (10 µM unless noted); 75% and 78.9% and 93.4% in [16] (10 µM unless noted); 99.7% and 111% and 97.5% in [17] (10 µM unless noted); 114% and 115% and 95.6% in assay [18].
Consider `N#CCCOc1ccccc1`, for which the growth was 104% in assay [1] (10 µM unless noted); 103% in [2]; 98.9% in assay [3] (10 µM unless noted); 107% in assay [4] (10 µM unless noted); 98.8% in assay [5] (10 µM unless noted); 97% in assay [6] (10 µM unless noted). The growth in assay [7] was 102%; in assay [8] (10 µM unless noted) it was 114%; in [9] (10 µM unless noted), 99.5%; in assay [10] (10 µM unless noted) it was 112%; in [11] (10 µM unless noted), 96.5%; in assay [12] (10 µM unless noted), 88.2%. Further, the growth in assay [13] (10 µM unless noted) is 96.4%; in assay [14] (10 µM unless noted) it was 106%; in [15] (10 µM unless noted), 94.1%; in assay [16] (10 µM unless noted), 106%; in [17] (10 µM unless noted), 110%; in [18], 106%.
`CNC(=O)c1ccc(C)c(-n2c(C)cc(OCc3ccc(F)cc3F)c(Br)c2=O)c1`: the growth is 64.9% and 85.9% in assay [1] (10 µM unless noted); 48.2% and 74% in [2]; 70.3% and 86.8% in assay [3] (10 µM unless noted); 77.1% and 86.2% in assay [4] (10 µM unless noted); 73.7% and 84.9% in assay [5] (10 µM unless noted); 76.4% and 91.3% in assay [6] (10 µM unless noted). The growth in [7] was 84.6% and 92%; in assay [8] (10 µM unless noted), 85.1% and 101%; in assay [9] (10 µM unless noted) it was 103%; in assay [10] (10 µM unless noted) it was 80.5% and 80.7%; in assay [11] (10 µM unless noted), 40.9% and 58.7%; in assay [12] (10 µM unless noted) it was 75.7% and 76.4%. Further, the growth in assay [13] (10 µM unless noted) is 85.4% and 99.4%; in assay [14] (10 µM unless noted), 79.9% and 95.9%; in [15] (10 µM unless noted), 82.8% and 90.5%; in [16] (10 µM unless noted), 68.1% and 78.4%; in assay [17] (10 µM unless noted), 67.5% and 72.6%; in assay [18] it was 90% and 92.5%.
On to `O=C(N/N=C/c1ccc2c(c1)OCO2)c1ccncc1`, for which the growth in [1] (10 µM unless noted) was 113% and 134%; in [2] it was 111% and 103%; in assay [3] (10 µM unless noted), 100% and 109%; in assay [4] (10 µM unless noted), 98.7% and 113%; in assay [5] (10 µM unless noted) it was 103% and 98.7%; in [6] (10 µM unless noted), 101% and 104%. In addition, the growth in assay [7] was 88.7% and 86.6%; in assay [8] (10 µM unless noted), 106% and 96.5%; in [9] (10 µM unless noted) it was 103% and 102%; in assay [10] (10 µM unless noted), 101% and 106%; in [11] (10 µM unless noted) it was 112% and 102%; in assay [12] (10 µM unless noted), 103% and 102%. The growth in assay [13] (10 µM unless noted) was 108% and 112%; in assay [14] (10 µM unless noted), 93.6% and 98.3%; in assay [15] (10 µM unless noted) it was 107% and 86.8%; in [16] (10 µM unless noted) it was 105% and 101%; in [17] (10 µM unless noted), 103% and 113%; in assay [18], 91.9% and 103%.
For `CCCCCCCCCCCCCCCc1ccc(Cl)c(O)c1Cl` (tested in a mixture with another compound), the growth was 4.53% (active) in assay [1] (0.25 µM); 79.6% in [1] (10 µM); 29.8% [0.25 µM] in assay [2]; 36% in assay [3] (0.25 µM); 92.2% in assay [3] (10 µM); 78.5% in [4] (0.25 µM). Also, the growth was 106% in assay [4] (10 µM); 65% in assay [5] (0.25 µM); 115% in assay [5] (10 µM); 53.5% in assay [6] (0.25 µM); 111% in [6] (10 µM); 65.3% in assay [8] (0.25 µM). For the same compound, the growth in assay [8] (10 µM) was 112%; in [9] (0.25 µM), 63.9%; in assay [9] (10 µM), 105%; in assay [10] (0.25 µM), 94.8%; in assay [10] (10 µM), 96.5%; in [11] (0.25 µM), 35.5%. The growth in assay [11] (10 µM) is 85.4%; in assay [12] (0.25 µM) it was 66.2%; in [12] (10 µM), 103%; in assay [13] (0.25 µM), 56%; in [13] (10 µM) it was 103%; in [14] (0.25 µM), 24.4%. In addition, the growth in assay [14] (10 µM) was 101%; in assay [15] (0.25 µM), 16.4%; in assay [15] (10 µM), 112%; in assay [16] (0.25 µM) it was 21.4%; in assay [16] (10 µM), 75.7%; in assay [17] (0.25 µM), 38.6%.
